Reference: PubChem BioAssay (Tox21)
Values joined by “and” are separate entries in the source; they are usually repeats but may differ in a detail not shown here. Equal entries are not always repeated. Results filed as inconclusive are left out. Where a call stands in place of a potency, no number is given. More than one record can exist for a structure, and the calls need not agree. Active and inactive are the calls of the source. Unless noted, calls come from the whole dose curve; as a rule, active = well fitted curve in the direction sought with a large enough effect in the repeat runs; inconclusive = weak or mixed curves; inactive = no such curve, though single readings can be large; an effect the other way counts as inactive or inconclusive.

How the values were obtained:
[1] = target: Thyrotropin-releasing hormone receptor (Homo sapiens) (UniProt P34981); assay: qHTS assay to identify small molecule agonists of the thyrotropin-releasing hormone receptor (TRHR) signaling pathway (AID 1346891; calls by dose curve; note: series mostly up to about 58 µM)
Sequence of Thyrotropin-releasing hormone receptor (Homo sapiens) (P34981 whole entry, looked up): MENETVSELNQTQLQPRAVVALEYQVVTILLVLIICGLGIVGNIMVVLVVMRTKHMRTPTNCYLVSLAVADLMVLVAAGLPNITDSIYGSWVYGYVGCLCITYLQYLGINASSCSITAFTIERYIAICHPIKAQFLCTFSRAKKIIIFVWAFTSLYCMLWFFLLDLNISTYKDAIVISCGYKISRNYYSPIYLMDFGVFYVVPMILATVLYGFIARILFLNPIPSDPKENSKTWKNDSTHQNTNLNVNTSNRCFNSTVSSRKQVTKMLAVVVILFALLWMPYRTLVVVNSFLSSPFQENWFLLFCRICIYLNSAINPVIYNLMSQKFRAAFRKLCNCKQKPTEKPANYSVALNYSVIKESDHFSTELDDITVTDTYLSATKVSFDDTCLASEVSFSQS
How it was run: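 Readout was intracellular calcium fluorescence in TRHR-Hek293 cells. Cells were incubated 18 h, dye-loaded 2 h at 37 °C, and treated with compound in agonist mode.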

[2] = Human pregnane X receptor (PXR) small molecule agonists, qHTS cell viability counter screen (AID 1346977); note: nearly all actives have a fitted effect of over 50% in size
How it was run: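 In each well, the PXR reporter HepG2 line was checked for viability: CellTiter-Fluor reagent added 23hr post-dosing, fluorescence read after 1hr incubation at 37C.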

[3] = Caspase-3/7 induction in HepG2 cells by small molecules, qHTS assay (AID 1346978); note: nearly all actives have a fitted effect of over 15% in size
How it was run: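 Wild-type HepG2 cells, 2,000/well, settled 5 hr at 37 C and 5% CO2, then compound-treated for 17 hr; caspase-3/7 activity read by luminescent Caspase-Glo 3/7 after 30 min at room temperature.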

[4] = Caspase-3/7 induction in HepG2 cells by small molecules, qHTS cell viability counter screen (AID 1346981); note: nearly all actives have a fitted effect of over 30% in size; note: potency is the fitted concentration of half-maximal effect
How it was run: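 Wild-type HepG2 cells, 2,000/well, settled 5 hr at 37 C, 5% CO2 before compound addition. Viability read by CellTiter-Fluor fluorescence, reagent added after 16 hr compound exposure, then 1 hr at 37C, in the same wells as the caspase read.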

[5] = target: Nuclear receptor subfamily 1 group I member 2 (Homo sapiens) (UniProt O75469); assay: Human pregnane X receptor (PXR) small molecule agonists, qHTS assay (AID 1346982); note: nearly all actives have a fitted effect of over 35% in size; note: potency is the fitted concentration of half-maximal effect
Sequence of Nuclear receptor subfamily 1 group I member 2 (Homo sapiens) (O75469 whole entry, looked up): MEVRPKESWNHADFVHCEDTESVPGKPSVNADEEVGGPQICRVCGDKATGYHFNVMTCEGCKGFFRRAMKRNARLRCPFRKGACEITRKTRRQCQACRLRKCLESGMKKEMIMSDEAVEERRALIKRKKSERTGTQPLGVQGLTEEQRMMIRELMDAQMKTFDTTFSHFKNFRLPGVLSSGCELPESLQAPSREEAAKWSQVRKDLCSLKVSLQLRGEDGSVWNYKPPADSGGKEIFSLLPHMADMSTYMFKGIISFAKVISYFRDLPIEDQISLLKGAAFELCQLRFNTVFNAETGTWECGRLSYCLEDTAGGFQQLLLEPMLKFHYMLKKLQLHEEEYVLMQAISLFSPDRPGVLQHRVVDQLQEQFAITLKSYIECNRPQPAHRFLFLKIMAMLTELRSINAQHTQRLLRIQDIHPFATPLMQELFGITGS
How it was run: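 PXR-Luc HepG2 reporter cells (CYP3A4-driven luciferase) in 5% charcoal-stripped FBS medium, plated 5 h before compound addition, then treated 24 h at 37C. Luciferase read by ONE-Glo luminescence after 30 min at room temperature.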

[6] = target: Cytochrome P450 2D6 (Homo sapiens) (UniProt P10635); assay: Cytochrome P450 Family 2 Subfamily D Member 6 (CYP2D6) small molecule antagonists: luciferase reporter qHTS assay (AID 1671196); note: nearly all actives have a fitted effect of over 50% in size; note: potency is the fitted concentration of half-maximal effect
Sequence of Cytochrome P450 2D6 (Homo sapiens) (P10635 whole entry, looked up): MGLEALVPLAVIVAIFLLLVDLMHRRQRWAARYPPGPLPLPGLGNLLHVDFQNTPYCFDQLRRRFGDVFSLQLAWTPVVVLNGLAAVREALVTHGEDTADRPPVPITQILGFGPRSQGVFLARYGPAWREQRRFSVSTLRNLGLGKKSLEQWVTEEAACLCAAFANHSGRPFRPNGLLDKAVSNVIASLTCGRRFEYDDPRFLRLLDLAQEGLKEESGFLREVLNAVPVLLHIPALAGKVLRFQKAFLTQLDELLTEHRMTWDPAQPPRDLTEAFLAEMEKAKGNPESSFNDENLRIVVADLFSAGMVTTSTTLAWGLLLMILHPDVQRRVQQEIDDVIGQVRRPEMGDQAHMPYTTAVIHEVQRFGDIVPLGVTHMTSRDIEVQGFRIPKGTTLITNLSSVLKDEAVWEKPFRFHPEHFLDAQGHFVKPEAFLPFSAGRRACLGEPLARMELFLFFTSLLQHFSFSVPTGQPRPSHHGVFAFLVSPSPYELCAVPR
How it was run: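 Cell-free P450-Glo system: CYP2D6 with proluciferin substrate was pre-incubated with compound for 10 min, then reacted with NADPH regeneration for 1 h at room temperature. Luciferin product was detected after 20 min, and data were reported as relative luminescence units.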

[7] = target: Cytochrome P450 2C19 (Homo sapiens) (UniProt P33261); assay: Cytochrome P450 Family 2 Subfamily C Member 19 (CYP2C19) small molecule antagonists: luciferase reporter qHTS assay (AID 1671197); note: nearly all actives have a fitted effect of over 65% in size; note: potency is the fitted concentration of half-maximal effect
Sequence of Cytochrome P450 2C19 (Homo sapiens) (P33261 whole entry, looked up): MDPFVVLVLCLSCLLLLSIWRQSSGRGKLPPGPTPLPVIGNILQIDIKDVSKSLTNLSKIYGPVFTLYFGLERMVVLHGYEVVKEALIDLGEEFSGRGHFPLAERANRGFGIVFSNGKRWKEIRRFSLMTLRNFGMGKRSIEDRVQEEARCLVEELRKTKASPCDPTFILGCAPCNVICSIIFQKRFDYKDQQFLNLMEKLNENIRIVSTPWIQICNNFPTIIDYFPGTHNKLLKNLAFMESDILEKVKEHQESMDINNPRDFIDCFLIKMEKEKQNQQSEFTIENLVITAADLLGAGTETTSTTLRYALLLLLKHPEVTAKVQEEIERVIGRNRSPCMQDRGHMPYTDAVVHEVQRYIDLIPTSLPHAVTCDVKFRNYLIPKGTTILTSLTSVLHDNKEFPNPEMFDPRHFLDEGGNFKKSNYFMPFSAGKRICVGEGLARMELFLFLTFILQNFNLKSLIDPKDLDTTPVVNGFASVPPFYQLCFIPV
How it was run: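 Luminescent readout of CYP2C19 activity: luciferin product detected 20 min after adding detection reagent. Before that, compound and enzyme-substrate mix preincubated 10 min at room temperature; NADPH-regenerating system started a 1 h, 37C reaction. Ketoconazole as positive control.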

[8] = target: Voltage-gated inwardly rectifying potassium channel KCNH2 (Homo sapiens) (UniProt Q12809); assay: Human Ether-a-go-go-Related Gene (hERG) channel small molecule antagonists: fluorescence cell-based qHTS assay (AID 1671200);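 note: hERG-expressing U2OS cells given a thallium stimulus after FluxOR II dye loading; series mostly up to about 77 µM; nearly all actives have a fitted effect of over 50% in size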
Sequence of Voltage-gated inwardly rectifying potassium channel KCNH2 (Homo sapiens) (Q12809 whole entry, looked up): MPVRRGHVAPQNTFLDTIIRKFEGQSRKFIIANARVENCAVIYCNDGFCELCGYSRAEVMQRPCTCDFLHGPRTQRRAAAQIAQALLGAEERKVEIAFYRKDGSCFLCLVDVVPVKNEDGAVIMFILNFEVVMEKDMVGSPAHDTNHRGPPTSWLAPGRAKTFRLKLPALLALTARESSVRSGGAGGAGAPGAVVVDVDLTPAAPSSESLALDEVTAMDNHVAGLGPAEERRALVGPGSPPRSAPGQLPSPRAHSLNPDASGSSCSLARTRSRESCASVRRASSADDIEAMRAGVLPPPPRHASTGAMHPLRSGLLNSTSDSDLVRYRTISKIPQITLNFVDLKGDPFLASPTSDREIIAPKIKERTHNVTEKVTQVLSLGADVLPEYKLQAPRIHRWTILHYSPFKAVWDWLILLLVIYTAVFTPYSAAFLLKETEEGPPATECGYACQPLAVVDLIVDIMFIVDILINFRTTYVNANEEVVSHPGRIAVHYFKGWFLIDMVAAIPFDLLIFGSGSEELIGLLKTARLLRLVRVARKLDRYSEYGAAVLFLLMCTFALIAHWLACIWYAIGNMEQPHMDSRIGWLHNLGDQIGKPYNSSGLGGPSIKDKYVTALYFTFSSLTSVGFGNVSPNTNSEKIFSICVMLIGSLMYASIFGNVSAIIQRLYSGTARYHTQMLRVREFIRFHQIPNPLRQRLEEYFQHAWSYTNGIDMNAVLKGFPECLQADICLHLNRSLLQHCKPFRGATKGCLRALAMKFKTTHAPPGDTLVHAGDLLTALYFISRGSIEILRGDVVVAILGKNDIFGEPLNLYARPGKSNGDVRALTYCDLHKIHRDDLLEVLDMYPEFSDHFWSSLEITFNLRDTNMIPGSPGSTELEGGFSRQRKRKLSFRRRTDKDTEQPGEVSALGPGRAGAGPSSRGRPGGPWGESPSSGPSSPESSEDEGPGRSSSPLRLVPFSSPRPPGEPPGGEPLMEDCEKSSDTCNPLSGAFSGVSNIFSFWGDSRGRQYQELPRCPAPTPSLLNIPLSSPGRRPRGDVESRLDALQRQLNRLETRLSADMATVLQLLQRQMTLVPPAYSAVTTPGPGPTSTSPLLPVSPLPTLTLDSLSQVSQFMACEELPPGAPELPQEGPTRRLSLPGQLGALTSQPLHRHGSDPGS
How it was run: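 In this thallium-flux screen, overnight-cultured U2OS cells bearing the channel are dye-loaded in darkness for an hour, rested 10 min at room temperature, and then monitored kinetically at 480/540 nm for two minutes post-stimulus.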

[9] = target: Cytochrome P450 3A4 (Homo sapiens) (UniProt P08684); assay: Cytochrome P450 Family 3 Subfamily A Member 4 (CYP3A4) small molecule antagonists: luciferase reporter qHTS assay (AID 1671201); note: series mostly up to about 120 µM; nearly all actives have a fitted effect of over 50% in size
Sequence of Cytochrome P450 3A4 (Homo sapiens) (P08684 whole entry, looked up): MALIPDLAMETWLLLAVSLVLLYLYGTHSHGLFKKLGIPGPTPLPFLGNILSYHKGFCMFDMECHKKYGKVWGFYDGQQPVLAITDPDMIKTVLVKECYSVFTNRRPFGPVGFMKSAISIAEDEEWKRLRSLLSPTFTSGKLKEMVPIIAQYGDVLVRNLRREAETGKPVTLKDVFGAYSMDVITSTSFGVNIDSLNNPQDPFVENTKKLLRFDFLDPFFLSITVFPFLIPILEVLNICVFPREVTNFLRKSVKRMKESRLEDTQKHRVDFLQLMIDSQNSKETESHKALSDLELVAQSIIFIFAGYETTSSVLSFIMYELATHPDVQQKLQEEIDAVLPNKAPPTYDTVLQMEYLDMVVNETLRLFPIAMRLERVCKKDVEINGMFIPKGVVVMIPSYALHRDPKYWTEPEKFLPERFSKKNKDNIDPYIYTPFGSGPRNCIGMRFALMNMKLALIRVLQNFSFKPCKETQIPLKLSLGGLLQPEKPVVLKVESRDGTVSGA
How it was run: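 CYP3A4 activity was followed with a P450-Glo proluciferin substrate. Test compounds in DMSO were preincubated 10 min; NADPH regeneration then ran 1 h, and light output was read 20 min after detection reagent.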

[10] = Caspase-3/7 induction in CHO-K1 cells by small molecules, qHTS cell viability counter screen (AID 1346979); note: nearly all actives have a fitted effect of over 35% in size; note: potency is the fitted concentration of half-maximal effect
How it was run: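 Following a 5hr settling period, CHO-K1 cells at 1,500 per well received DMSO-dissolved compounds. Cell viability was quantified 16hr later by CellTiter-Fluor fluorescence, measured after 1hr with reagent at 37C.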

[11] = Caspase-3/7 induction in CHO-K1 cells by small molecules, qHTS assay (AID 1346980); note: nearly all actives have a fitted effect of over 15% in size
How it was run: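 Wild-type CHO-K1 cells exposed to compounds for 17hr at 37 C, 5% CO2. Caspase-3/7 activity then measured by Caspase-Glo 3/7 luminescence after 30min at room temperature.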

[12] = target: Cytochrome P450 2C9 (Homo sapiens) (UniProt P11712); assay: Cytochrome P450 Family 2 Subfamily C Member 9 (CYP2C9) small molecule antagonists: luciferase reporter qHTS assay (AID 1671198); note: nearly all actives have a fitted effect of over 50% in size; note: potency is the fitted concentration of half-maximal effect
Sequence of Cytochrome P450 2C9 (Homo sapiens) (P11712 whole entry, looked up): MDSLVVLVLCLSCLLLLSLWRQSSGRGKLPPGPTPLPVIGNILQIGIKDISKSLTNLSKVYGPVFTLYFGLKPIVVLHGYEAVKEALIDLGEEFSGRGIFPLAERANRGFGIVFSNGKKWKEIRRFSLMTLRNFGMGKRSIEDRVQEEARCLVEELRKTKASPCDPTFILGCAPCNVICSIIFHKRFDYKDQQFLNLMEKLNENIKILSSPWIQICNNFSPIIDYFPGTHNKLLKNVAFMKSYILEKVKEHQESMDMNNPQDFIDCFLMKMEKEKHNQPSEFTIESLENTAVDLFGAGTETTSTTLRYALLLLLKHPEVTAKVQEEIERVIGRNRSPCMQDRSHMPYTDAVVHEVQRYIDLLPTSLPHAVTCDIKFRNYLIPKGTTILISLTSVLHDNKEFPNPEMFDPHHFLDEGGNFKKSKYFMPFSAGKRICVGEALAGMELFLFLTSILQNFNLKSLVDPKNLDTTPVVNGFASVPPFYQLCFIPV
How it was run: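 P450-Glo proluciferin substrate with CYP2C9 enzyme; 10 min RT preincubation, then NADPH regeneration 1 h at 37C; luciferin detection reagent 20 min RT, luminescence in relative luminescence units.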

[13] = target: Nuclear receptor subfamily 1 group I member 2 (Rattus norvegicus) (UniProt Q9R1A7); assay: Rat pregnane X receptor (rPXR) activation by small molecules, qHTS assay (AID 1346983); conditions: rPXR luciferase reporter cells, One-Glo luminescence, 24 h; stronger effect = higher value; note: nearly all actives have a fitted effect of over 20% in size
Sequence of Nuclear receptor subfamily 1 group I member 2 (Rattus norvegicus) (Q9R1A7 whole entry, looked up): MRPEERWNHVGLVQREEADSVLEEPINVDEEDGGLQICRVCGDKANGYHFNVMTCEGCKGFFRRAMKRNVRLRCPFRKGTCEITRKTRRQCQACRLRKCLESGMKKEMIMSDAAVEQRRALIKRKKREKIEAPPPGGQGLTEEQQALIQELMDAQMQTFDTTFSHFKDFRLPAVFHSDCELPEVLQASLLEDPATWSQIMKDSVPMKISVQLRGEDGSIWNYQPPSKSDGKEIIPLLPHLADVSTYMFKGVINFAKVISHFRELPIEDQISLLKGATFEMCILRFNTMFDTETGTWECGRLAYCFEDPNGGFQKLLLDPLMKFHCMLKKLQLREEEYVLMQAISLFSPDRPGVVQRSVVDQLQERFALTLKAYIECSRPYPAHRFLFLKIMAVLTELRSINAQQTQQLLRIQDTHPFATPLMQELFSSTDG
How it was run: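 Cell-based rPXR activation assay: rPXR cells, 2,000 per well, rested 5hr at 37 C, then exposed to compounds in DMSO for 24 hr at 37 C. Luciferase activity read by One-Glo luminescence after 30 min at room temperature.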

[14] = target: Nuclear receptor subfamily 1 group I member 2 (Homo sapiens) (UniProt O75469); assay: CYP3A4 induction through human pregnane X receptor (PXR) by small molecules, qHTS assay (AID 1346984); note: nearly all actives have a fitted effect of over 40% in size
How it was run: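 DPX-2 HepG2 cells carrying a PXR response element and CYP3A4-promoter luciferase construct, treated with compounds 24 hr at 37C. Then P450-Glo CYP3A4 Luciferin-IPA substrate (3uM final) for 3 hr at 37C, One-Glo added, luminescence read.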

[15] = target: Nuclear receptor subfamily 1 group I member 2 (Homo sapiens) (UniProt O75469); assay: Human pregnane X receptor (PXR) activation by small molecules, qHTS assay (AID 1346985); note: nearly all actives have a fitted effect of over 40% in size
How it was run: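 DPX-2 cells (HepG2 co-transfected with a PXR response element and a CYP3A4-promoter luciferase construct) were seeded at 2,000 per well, rested 5 hr at 37C, then exposed to DMSO-dissolved compounds for 24 hr. Activation was read as luciferase luminescence.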

[16] = target: Cytochrome P450 1A2 (Homo sapiens) (UniProt P05177); assay: Cytochrome P450 Family 1 Subfamily A Member 2 (CYP1A2) small molecule antagonists: luciferase reporter qHTS assay (AID 1671199); note: nearly all actives have a fitted effect of over 50% in size; note: potency is the fitted concentration of half-maximal effect
Sequence of Cytochrome P450 1A2 (Homo sapiens) (P05177 whole entry, looked up): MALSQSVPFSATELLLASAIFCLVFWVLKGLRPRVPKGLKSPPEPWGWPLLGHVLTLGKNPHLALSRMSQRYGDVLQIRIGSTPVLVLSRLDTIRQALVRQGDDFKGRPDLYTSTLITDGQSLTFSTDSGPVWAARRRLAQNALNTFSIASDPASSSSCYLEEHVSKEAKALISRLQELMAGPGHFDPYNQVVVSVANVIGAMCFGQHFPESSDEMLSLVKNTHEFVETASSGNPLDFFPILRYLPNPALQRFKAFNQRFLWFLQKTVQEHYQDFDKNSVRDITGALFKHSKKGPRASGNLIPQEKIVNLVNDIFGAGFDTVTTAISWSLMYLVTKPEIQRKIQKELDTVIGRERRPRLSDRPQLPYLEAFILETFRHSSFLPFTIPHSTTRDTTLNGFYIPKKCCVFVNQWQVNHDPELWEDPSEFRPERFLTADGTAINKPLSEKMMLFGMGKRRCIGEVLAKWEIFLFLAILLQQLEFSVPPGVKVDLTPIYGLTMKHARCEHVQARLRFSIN
How it was run: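 P450-Glo CYP1A2 enzyme–proluciferin substrate mix with compound 10 min at room temperature, then NADPH regeneration 1 h at room temperature. Luciferin detection reagent added, luminescence read after 20 min; furafylline positive control.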

| Structure (SMILES) | outcome [1] | Potency [2] | Potency [3] | Potency [4] | Potency [5] | Potency [6] | Potency [7] | Potency [8] | Potency [9] | Potency [10] | outcome [11] | Potency [12] | max activation [13] | Potency [14] | Potency [15] | Potency [16] |
| --- | --- | --- | --- | --- | --- | --- | --- | --- | --- | --- | --- | --- | --- | --- | --- | --- |
| CCCCNC(=O)NCCCC | inactive | inactive | inactive | inactive | inactive | inactive | 39.9 µM (active) | inactive | inactive |  |  |  |  |  |  |  |
| COC(=O)C1=C(C)NC(C)=C(C(=O)OC)C1c1ccccc1[N+](=O)[O-] | inactive |  | inactive | 30.7 µM (active) and inactive |  |  |  |  |  | 48.6 µM (active) and 26.6 µM (active) | inactive |  |  |  |  |  |
| CC(C)=CCCC(C)CC(=O)O (stereo unspecified) | inactive | inactive | inactive |  | inactive |  | 35.6 µM (active) | inactive | inactive |  | inactive | 63.3 µM (active) |  |  |  |  |
| N=c1nc(N2CCCCC2)cc(N)n1O | inactive |  | inactive | inactive | inactive | 21.9 µM (active) | inactive | inactive | inactive | inactive | inactive | inactive |  |  |  |  |
| O=C(O)COc1nn(Cc2ccccc2)c2ccccc12 | inactive | inactive | inactive | inactive | inactive | inactive | inactive |  |  |  | inactive |  | -0.954% (inactive) | inactive | inactive | inactive |
| NS(=O)(=O)c1cc(C(=O)NN2C[C@H]3[C@H]4CCC(C4)[C@H]3C2)ccc1Cl | inactive | inactive | inactive | inactive | inactive | inactive | inactive | inactive |  |  |  | inactive |  |  |  | inactive |
| c1ccc([C@H]2CN3CCSC3=N2)cc1 | inactive |  | inactive | inactive | inactive |  | inactive |  | inactive | inactive | inactive | inactive | -1.7% (inactive) | inactive | inactive |  |
| COC(=O)CCSCCC(=O)OC | inactive |  | inactive | inactive | inactive | inactive | inactive | inactive | inactive | inactive | inactive | inactive |  |  |  |  |
| CO[Si](CCCOCC1CO1)(OC)OC (stereo unspecified) | inactive |  | inactive | inactive | inactive | inactive | inactive | inactive | inactive | inactive | inactive | inactive |  |  |  |  |
| CC(C)NC(=O)NC(C)C | inactive |  | inactive | inactive | inactive | inactive | inactive | inactive | inactive | inactive | inactive | inactive |  |  |  | inactive |
| CCn1ccnc1CC1COc2ccccc2O1 (stereo unspecified) | inactive |  | inactive | inactive | 26.6 µM (active) | 0.776 µM (active) | 4.9 µM (active) |  |  | inactive | inactive | inactive |  |  |  |  |
| c1cnc(N2CCN(Cc3ccc4c(c3)OCO4)CC2)nc1 | inactive |  | inactive | inactive | inactive | 1.23 µM (active) | 3.47 µM (active) |  |  | inactive | inactive | 15.5 µM (active) |  |  |  | 4.07 µM (active) |
